According to ChEMBL document CHEMBL2218924, “A broad activity screen in support of a chemogenomic map for kinase signalling research and drug discovery” (Biochem J, 2013):

What was measured:
[1] = target: Serine/threonine-protein kinase PAK 4 (Homo sapiens) (UniProt O96013); settings: at 1 µM
[2] = target: Serine/threonine-protein kinase PAK 4 (Homo sapiens) (UniProt O96013); settings: at 10 µM
[3] = target: Serine/threonine-protein kinase PAK 5 (Homo sapiens) (UniProt Q9P286); settings: at 1 µM
[4] = target: Serine/threonine-protein kinase PAK 5 (Homo sapiens) (UniProt Q9P286); settings: at 10 µM
[5] = target: Serine/threonine-protein kinase PAK 6 (Homo sapiens) (UniProt Q9NQU5); settings: at 1 µM
[6] = target: Serine/threonine-protein kinase PAK 6 (Homo sapiens) (UniProt Q9NQU5); settings: at 10 µM
[7] = target: PAS domain-containing serine/threonine-protein kinase (Homo sapiens) (UniProt Q96RG2); settings: at 10 µM
[8] = target: Activated CDC42 kinase 1 (Homo sapiens) (UniProt Q07912); settings: at 1 µM
[9] = target: Activated CDC42 kinase 1 (Homo sapiens) (UniProt Q07912); settings: at 10 µM
[10] = target: T1, Activin receptor type-1B (Homo sapiens) (UniProt P36896); settings: at 1 µM
T1 sequence (whole entry): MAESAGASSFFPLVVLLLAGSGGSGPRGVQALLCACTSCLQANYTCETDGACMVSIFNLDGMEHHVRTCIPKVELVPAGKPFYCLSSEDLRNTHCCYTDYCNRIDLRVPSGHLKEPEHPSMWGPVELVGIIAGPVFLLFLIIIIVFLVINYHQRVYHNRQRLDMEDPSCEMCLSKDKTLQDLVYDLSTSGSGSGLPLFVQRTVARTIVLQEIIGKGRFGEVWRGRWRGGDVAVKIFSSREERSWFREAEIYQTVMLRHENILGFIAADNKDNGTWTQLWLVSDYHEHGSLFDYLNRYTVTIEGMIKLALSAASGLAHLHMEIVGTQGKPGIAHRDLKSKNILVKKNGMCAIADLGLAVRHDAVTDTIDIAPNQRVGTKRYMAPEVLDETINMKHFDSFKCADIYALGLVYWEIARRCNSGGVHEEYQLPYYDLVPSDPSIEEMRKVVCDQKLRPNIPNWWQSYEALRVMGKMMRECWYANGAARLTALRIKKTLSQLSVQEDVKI

[11] = target: T2, NUAK family SNF1-like kinase 1 (Homo sapiens) (UniProt O60285); settings: at 1 µM
T2 sequence (whole entry): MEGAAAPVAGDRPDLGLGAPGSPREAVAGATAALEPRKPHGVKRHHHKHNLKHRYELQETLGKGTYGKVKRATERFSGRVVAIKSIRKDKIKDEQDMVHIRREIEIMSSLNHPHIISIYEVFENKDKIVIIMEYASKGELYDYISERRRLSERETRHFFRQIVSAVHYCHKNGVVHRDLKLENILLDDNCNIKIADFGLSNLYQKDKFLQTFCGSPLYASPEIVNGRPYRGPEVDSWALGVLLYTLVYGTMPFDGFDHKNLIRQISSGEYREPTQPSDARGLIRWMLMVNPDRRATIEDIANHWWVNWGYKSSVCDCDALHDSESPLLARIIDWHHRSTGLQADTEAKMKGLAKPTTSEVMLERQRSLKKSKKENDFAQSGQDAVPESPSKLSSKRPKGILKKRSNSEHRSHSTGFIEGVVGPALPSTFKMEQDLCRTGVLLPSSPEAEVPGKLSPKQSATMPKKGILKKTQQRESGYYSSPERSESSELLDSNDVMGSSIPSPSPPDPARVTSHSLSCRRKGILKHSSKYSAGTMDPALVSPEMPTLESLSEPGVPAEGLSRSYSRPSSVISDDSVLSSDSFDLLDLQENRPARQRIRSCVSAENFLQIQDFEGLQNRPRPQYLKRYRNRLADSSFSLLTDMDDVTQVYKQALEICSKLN

[12] = target: T2, NUAK family SNF1-like kinase 1 (Homo sapiens); settings: at 10 µM
[13] = target: T1, Activin receptor type-1B (Homo sapiens); settings: at 10 µM
[14] = target: T3, AMP-activated protein kinase, AMPK (Homo sapiens) (UniProt P54646+O43741+P54619+Q9UGJ0+Q9Y478+Q13131+Q9UGI9); settings: at 1 µM
[15] = target: T3, AMP-activated protein kinase, AMPK (Homo sapiens); settings: at 10 µM
[16] = target: T4, Mitogen-activated protein kinase kinase kinase 5 (Homo sapiens) (UniProt Q99683); settings: at 1 µM
T4 sequence (whole entry): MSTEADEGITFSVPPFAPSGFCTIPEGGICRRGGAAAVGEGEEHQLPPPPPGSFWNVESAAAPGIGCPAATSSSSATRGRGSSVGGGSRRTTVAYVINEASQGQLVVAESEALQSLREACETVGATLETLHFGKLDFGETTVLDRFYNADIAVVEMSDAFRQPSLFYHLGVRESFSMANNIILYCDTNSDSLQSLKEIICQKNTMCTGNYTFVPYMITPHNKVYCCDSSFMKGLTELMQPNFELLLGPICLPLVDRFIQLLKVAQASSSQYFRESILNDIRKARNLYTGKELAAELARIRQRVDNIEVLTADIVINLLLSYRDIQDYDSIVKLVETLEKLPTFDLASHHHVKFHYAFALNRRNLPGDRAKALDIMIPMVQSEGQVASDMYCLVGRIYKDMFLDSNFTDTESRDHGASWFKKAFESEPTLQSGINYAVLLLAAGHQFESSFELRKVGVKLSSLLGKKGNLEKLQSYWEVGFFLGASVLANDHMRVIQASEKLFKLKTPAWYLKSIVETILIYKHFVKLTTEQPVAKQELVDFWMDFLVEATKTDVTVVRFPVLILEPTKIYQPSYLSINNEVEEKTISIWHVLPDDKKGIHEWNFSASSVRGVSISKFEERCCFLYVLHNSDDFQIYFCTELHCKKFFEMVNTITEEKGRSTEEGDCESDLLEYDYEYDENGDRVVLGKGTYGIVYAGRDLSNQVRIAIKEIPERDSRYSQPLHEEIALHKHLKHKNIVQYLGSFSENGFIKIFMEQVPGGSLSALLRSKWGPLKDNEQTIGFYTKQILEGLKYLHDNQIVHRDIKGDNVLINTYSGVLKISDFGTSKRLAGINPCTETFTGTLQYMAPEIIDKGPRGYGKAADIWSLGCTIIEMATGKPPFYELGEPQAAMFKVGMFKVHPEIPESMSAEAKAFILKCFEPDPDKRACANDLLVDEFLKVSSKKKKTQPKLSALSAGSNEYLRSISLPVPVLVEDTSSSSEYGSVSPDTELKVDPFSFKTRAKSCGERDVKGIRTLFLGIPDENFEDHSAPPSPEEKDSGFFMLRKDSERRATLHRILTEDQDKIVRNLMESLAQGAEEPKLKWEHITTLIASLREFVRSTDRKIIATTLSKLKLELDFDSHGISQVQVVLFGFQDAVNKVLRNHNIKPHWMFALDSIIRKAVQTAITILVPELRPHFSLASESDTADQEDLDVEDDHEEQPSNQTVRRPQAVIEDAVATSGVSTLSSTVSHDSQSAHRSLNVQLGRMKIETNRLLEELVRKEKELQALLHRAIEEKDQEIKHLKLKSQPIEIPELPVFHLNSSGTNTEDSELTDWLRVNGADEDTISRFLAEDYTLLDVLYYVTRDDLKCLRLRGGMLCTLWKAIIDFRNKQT

[17] = target: ALK tyrosine kinase receptor (Homo sapiens) (UniProt Q9UM73); settings: at 1 µM
[18] = target: T5, AMP-activated protein kinase (AMPK) alpha-1/beta-1/gamma-1 (Homo sapiens) (UniProt P54619+Q9Y478+Q13131); settings: at 1 µM
[19] = target: T5, AMP-activated protein kinase (AMPK) alpha-1/beta-1/gamma-1 (Homo sapiens); settings: at 10 µM
[20] = target: ALK tyrosine kinase receptor (Homo sapiens) (UniProt Q9UM73); settings: at 10 µM

T5 sequence (P54619 whole entry): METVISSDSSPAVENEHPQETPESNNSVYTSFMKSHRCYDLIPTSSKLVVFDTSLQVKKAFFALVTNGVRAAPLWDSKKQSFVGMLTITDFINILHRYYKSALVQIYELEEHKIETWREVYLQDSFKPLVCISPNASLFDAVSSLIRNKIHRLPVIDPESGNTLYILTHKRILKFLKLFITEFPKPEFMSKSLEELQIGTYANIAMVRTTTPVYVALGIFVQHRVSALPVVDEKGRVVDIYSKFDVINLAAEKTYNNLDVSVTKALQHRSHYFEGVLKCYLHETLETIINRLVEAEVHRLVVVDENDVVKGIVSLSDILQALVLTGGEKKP
T5 sequence (Q13131 whole entry partner): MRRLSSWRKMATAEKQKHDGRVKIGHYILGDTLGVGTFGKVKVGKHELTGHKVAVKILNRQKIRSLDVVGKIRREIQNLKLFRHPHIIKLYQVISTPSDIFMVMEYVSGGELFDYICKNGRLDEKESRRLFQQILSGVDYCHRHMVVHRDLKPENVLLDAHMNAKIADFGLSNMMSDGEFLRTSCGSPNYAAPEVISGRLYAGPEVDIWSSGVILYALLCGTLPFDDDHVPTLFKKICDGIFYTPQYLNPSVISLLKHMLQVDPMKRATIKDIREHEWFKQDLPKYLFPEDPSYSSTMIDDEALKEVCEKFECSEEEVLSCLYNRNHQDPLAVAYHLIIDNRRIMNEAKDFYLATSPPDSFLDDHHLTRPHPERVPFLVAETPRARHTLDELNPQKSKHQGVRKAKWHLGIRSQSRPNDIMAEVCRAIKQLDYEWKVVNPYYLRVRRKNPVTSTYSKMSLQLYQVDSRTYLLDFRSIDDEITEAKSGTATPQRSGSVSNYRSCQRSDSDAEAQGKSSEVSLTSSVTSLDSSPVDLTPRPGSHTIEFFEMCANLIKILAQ
T5 sequence (Q9Y478 2-270 partner limits assumed): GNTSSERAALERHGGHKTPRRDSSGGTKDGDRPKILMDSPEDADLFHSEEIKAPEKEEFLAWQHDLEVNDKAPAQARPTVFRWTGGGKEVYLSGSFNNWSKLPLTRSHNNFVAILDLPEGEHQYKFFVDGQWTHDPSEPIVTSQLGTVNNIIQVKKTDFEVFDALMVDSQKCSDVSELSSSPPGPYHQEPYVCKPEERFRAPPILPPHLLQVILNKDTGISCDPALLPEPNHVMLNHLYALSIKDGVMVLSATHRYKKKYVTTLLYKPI
Sequence of Activated CDC42 kinase 1 (Homo sapiens) (Q07912 whole entry, looked up): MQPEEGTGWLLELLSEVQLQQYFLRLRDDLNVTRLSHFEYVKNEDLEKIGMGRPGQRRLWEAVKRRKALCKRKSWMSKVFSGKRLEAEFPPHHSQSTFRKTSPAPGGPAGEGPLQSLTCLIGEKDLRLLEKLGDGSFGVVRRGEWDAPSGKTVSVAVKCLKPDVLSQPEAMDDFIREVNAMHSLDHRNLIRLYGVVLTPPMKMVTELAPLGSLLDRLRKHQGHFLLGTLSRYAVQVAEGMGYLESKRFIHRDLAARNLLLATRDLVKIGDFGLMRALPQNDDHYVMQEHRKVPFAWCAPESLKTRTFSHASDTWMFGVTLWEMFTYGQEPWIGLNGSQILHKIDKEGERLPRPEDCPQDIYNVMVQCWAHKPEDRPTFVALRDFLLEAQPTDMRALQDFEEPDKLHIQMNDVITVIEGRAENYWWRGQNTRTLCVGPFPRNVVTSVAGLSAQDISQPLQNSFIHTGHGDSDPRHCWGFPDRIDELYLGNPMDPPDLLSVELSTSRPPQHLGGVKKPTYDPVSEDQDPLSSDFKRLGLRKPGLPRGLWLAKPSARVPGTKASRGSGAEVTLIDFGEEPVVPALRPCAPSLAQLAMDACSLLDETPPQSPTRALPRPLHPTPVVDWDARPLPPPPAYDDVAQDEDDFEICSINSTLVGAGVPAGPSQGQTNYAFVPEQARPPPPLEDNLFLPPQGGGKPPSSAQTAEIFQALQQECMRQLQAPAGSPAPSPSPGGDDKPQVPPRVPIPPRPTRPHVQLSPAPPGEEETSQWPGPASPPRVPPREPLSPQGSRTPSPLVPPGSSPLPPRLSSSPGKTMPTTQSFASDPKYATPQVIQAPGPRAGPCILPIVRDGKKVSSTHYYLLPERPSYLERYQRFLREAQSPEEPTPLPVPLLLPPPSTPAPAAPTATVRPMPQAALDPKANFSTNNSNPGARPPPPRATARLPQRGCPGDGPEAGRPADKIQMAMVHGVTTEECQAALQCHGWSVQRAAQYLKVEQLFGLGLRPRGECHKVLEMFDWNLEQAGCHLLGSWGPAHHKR
Sequence of Serine/threonine-protein kinase PAK 6 (Homo sapiens) (Q9NQU5 whole entry, looked up, the tested form may be a part): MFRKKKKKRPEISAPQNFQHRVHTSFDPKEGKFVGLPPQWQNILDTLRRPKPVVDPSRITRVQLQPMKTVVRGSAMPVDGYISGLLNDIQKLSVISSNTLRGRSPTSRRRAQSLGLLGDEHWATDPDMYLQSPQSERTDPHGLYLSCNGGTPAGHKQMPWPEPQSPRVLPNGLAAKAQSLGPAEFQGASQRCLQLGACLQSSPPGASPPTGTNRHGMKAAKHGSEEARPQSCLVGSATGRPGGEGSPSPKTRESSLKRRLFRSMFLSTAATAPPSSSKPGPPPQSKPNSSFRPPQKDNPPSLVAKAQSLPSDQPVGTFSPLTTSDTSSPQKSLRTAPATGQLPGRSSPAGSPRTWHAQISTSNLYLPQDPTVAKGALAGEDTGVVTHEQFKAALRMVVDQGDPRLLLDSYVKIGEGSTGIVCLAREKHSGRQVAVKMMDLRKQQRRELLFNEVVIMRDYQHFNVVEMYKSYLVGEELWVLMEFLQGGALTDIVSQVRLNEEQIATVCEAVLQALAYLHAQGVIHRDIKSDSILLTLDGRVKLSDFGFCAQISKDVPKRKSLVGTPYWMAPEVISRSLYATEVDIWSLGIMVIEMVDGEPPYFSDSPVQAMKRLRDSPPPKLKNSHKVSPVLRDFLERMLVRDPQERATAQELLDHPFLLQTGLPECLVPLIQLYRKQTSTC
Sequence of ALK tyrosine kinase receptor (Homo sapiens) (Q9UM73 19-1620 limits assumed): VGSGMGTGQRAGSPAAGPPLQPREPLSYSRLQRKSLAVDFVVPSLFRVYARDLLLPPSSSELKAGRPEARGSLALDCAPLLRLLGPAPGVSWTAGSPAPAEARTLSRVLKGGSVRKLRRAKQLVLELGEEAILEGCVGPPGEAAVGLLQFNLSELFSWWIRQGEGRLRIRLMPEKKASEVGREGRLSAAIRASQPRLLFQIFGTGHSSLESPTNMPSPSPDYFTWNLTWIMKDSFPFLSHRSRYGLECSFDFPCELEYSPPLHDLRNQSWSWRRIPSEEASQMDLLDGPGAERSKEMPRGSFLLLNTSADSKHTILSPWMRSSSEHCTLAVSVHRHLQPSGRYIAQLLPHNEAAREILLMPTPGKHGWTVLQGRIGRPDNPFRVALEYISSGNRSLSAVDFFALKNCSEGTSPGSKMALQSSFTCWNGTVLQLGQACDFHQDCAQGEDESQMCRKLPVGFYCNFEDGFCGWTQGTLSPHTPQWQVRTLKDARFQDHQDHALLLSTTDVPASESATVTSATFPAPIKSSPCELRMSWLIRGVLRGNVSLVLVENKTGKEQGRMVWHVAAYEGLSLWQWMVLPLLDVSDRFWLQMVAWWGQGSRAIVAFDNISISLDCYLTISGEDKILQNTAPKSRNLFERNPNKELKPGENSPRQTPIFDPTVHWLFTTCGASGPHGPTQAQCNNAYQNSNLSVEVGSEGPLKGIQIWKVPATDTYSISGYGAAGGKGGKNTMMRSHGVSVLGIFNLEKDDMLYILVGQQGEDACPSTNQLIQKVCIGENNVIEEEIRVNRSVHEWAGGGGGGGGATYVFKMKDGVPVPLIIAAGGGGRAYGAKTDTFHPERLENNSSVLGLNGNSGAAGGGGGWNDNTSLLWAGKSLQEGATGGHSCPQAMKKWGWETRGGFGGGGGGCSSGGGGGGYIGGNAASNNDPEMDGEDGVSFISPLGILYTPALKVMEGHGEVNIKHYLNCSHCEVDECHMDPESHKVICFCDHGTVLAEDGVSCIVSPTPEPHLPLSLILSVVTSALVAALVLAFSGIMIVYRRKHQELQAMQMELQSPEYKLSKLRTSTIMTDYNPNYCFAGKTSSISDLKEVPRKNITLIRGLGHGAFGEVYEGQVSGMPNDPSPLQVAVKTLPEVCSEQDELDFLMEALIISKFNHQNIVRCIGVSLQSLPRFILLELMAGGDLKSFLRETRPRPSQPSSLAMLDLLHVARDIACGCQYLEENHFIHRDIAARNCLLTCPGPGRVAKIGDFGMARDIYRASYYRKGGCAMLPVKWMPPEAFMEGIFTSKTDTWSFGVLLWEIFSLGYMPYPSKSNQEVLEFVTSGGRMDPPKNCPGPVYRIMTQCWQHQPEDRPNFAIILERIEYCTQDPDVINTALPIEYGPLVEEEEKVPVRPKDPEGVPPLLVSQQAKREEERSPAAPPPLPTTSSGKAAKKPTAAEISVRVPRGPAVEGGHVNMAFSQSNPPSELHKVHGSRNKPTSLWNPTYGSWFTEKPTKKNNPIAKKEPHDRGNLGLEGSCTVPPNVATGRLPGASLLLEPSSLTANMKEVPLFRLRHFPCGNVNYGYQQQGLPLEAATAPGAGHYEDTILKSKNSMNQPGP
Sequence of Serine/threonine-protein kinase PAK 4 (Homo sapiens) (O96013 whole entry, looked up): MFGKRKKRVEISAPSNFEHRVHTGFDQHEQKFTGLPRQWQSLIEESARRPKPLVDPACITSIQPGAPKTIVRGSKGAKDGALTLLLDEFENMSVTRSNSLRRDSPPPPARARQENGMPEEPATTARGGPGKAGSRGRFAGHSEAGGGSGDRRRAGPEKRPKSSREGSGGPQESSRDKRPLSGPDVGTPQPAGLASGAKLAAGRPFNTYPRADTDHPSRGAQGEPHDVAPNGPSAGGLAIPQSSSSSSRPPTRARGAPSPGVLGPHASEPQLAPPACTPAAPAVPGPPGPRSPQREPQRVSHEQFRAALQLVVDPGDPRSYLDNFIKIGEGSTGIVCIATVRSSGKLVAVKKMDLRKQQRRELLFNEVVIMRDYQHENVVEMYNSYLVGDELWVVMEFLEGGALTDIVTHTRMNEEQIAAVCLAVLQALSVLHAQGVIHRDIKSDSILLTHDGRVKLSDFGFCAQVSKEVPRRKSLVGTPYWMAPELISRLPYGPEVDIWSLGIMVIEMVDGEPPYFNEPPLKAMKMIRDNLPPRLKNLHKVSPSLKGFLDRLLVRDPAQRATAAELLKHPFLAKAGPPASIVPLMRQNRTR

Structure (SMILES): NCCNc1ncc(C(N)=O)c(Nc2cccc(C(F)(F)F)c2)n1
- residual activity [1]: 49%
- residual activity [2]: 9%
- residual activity [3]: 48%
- residual activity [4]: 9%
- residual activity [5]: 63%
- residual activity [6]: 18%
- residual activity [7]: 40%
- residual activity [8]: 70%
- residual activity [9]: 16%
- residual activity [10]: 136%
- residual activity [11]: 45%
- residual activity [12]: 13%

Structure (SMILES): c1ccc(-c2cnc(Nc3ccc(OCCN4CCCC4)cc3)s2)cc1
- residual activity [1]: 105%
- residual activity [2]: 76%
- residual activity [7]: 62%
- residual activity [8]: 68%
- residual activity [9]: 16%
- residual activity [10]: 131%
- residual activity [13]: 115%
- residual activity [14]: 81%
- residual activity [15]: 28%
- residual activity [11]: 74%
- residual activity [12]: 27%

Structure (SMILES): COc1ccc(-c2cnc3c(-c4ccsc4)cnn3c2)cc1
- residual activity [1]: 99%
- residual activity [2]: 94%
- residual activity [3]: 94%
- residual activity [7]: 94%
- residual activity [8]: 71%
- residual activity [9]: 68%
- residual activity [10]: 126%
- residual activity [13]: 88%
- residual activity [14]: 88%
- residual activity [15]: 79%
- residual activity [16]: 82%

Structure (SMILES): O=c1cc(N2CCOCC2)oc2c1ccc1ccccc12
- residual activity [1]: 94%
- residual activity [2]: 94%
- residual activity [3]: 94%
- residual activity [4]: 81%
- residual activity [6]: 94%
- residual activity [7]: 88%
- residual activity [8]: 90%
- residual activity [9]: 77%
- residual activity [17]: 81%
- residual activity [13]: 104%
- residual activity [18]: 110%
- residual activity [19]: 94%
- residual activity [14]: 105%
- residual activity [15]: 90%
- residual activity [11]: 101%
- residual activity [12]: 85%
- residual activity [16]: 88%

Structure (SMILES): O=C1Cc2c([nH]c3ccc([N+](=O)[O-])cc23)-c2ccccc2N1
- residual activity [1]: 22%
- residual activity [2]: 21%
- residual activity [3]: 24%
- residual activity [4]: 25%
- residual activity [5]: 61%
- residual activity [6]: 41%
- residual activity [8]: 44%
- residual activity [9]: 24%
- residual activity [18]: 48%
- residual activity [19]: 40%
- residual activity [14]: 18%
- residual activity [15]: 36%
- residual activity [11]: 10%
- residual activity [12]: 9%
- residual activity [16]: 106%

Structure (SMILES): Oc1cccc(-c2nc(N3CCOCC3)c3oc4ncccc4c3n2)c1
- residual activity [1]: 100%
- residual activity [2]: 93%
- residual activity [3]: 84%
- residual activity [4]: 84%
- residual activity [5]: 100%
- residual activity [6]: 78%
- residual activity [8]: 78%
- residual activity [9]: 69%
- residual activity [10]: 148%
- residual activity [13]: 92%
- residual activity [11]: 98%
- residual activity [12]: 99%

Structure (SMILES): NC(=O)Nc1sc(-c2ccc(F)cc2)cc1C(N)=O
- residual activity [1]: 55%
- residual activity [2]: 14%
- residual activity [3]: 67%
- residual activity [4]: 27%
- residual activity [5]: 88%
- residual activity [6]: 40%
- residual activity [7]: 96%
- residual activity [8]: 10%
- residual activity [9]: 2%
- residual activity [17]: 78%
- residual activity [20]: 31%
- residual activity [18]: 69%
- residual activity [19]: 27%
- residual activity [14]: 66%
- residual activity [15]: 25%

Structure (SMILES): CC(C)N(CCC(=O)c1ccc2ccccc2c1)Cc1ccccc1
- residual activity [1]: 88%
- residual activity [2]: 79%
- residual activity [8]: 68%
- residual activity [9]: 63%
- residual activity [17]: 74%

Structure (SMILES): O=C1Cc2c([nH]c3ccc(Br)cc23)-c2ccccc2N1
- residual activity [1]: 25%
- residual activity [2]: 3%
- residual activity [3]: 35%
- residual activity [4]: 17%
- residual activity [8]: 24%
- residual activity [9]: 3%
- residual activity [17]: 88%
- residual activity [20]: 56%
- residual activity [13]: 72%
- residual activity [18]: 75%
- residual activity [19]: 44%
- residual activity [11]: 13%
- residual activity [12]: 2%
